Among the data in PubChem BioAssay AID624352 (Sanford-Burnham Center for Chemical Genomics, 2012) are inhibition values, retold here.

Among all 360,000 compounds or so, about 2,600 (0.72%) were called active. This is one part of a sample in which actives are shown more often than they occur. Values without a mark were called inactive.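 The calls were made as follows: active = inhibition of the luminescence signal of 40% or more relative to plate controls, in a single-dose primary screen at 18.75 µM; inactive = the rest.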

The nature of this test: HIF-2a reporter inhibitors, primary screen, luminescence, 786-0 RCC cells (AID 624352). The conditions noted are these: 786-0 RCC cells HIF-2a reporter, luciferase luminescence, overnight; at 18.8 µM; active compounds read high.
Regarding `Cc1ccc(-c2noc(-c3ccccc3C(=O)NCC3CCCO3)n2)cc1` (configuration not stated), the inhibition was -126%.

Turning to `Cc1ccc(S(=O)(=O)NCC(=O)N(CC(=O)NCC2CCCO2)c2cccc(F)c2)cc1` (configuration not stated), the inhibition was 8.25%.

Regarding `NCCCCCC(=O)N/N=C/c1ccc2nccnc2c1`, the inhibition was 7.39%.

Take `Cc1nc(N=C(N)N)nc2c(C)cccc12`: the inhibition was 15%.

Take `CN(C)CC(C)(C)CNC(=O)c1cc(Br)cc(Br)c1O`: the inhibition was 8.3%.

As for `COc1ccccc1C(=O)c1ccccc1C(=O)c1ccccc1`, the inhibition was 12%.

Take `COc1ccc(OC)c2c(N)c(C#N)c(C(F)(F)C(F)(F)F)nc12`: the inhibition was 8.83%.

In the case of `C[C@H]1CN([C@@H](C)CO)C(=O)CCCn2cc(nn2)CO[C@@H]1CN(C)S(=O)(=O)c1cccs1`, the inhibition was 6.28%.

Take `COc1cc(C(O)c2nc(-c3cccc(C(=O)O)c3)cs2)ccc1F` (configuration not stated): the inhibition was -9.8%.

As for `CN1c2ccc(C=O)c3c(C=O)ccc(c23)N(C)C1(C)C`, the inhibition was 25.6%.

For `COc1ccc2nc(-c3ccccn3)ccc2c1`, the inhibition was -77.1%.

Take `CN(C)C(=O)c1ccc(NC(=O)c2ccccc2-c2ccccc2)cc1`: the inhibition is 19.3%.

As to `CCCCc1c(-c2ccc(Cl)cc2)ncn1CCc1ccccc1OC`, the inhibition was -111%.

In the case of `COc1ccnc(Oc2ccccc2)n1`, the inhibition is -5.97%.

`COc1ccc(C)cc1-n1nnnc1SCC(=O)c1cc(C)n(Cc2ccco2)c1C`: the inhibition was -49.1%.

`O=C(c1cn(-c2ccccc2)nc1-c1cccnc1)N1CCN(S(=O)(=O)c2ccccc2F)CC1`: the inhibition is 9.12%.

As to `O=c1c(-c2ccccc2Cl)c[nH]n1-c1ccccc1`, the inhibition was -21.8%.

With `N#CC1=C(N)OC2=C(C(=O)CCC2)C1C1CC=CCC1` (configuration not stated), the inhibition is -5.19%.

`CC1=NC2(CCCc3c2no[n+]3[O-])N(O)C1(C)C` (configuration not stated): the inhibition is -5.63%.

For the compound `CCOC(=O)/C(=C\c1ccc([N+](=O)[O-])cc1)C(=O)c1cc(C(C)=O)c(Nc2ccccc2)s1`, the inhibition was 8.67%.

Turning to `CN(CCc1ccccc1)C(=O)c1cccc(NC(=O)Cc2cccc(NC(=O)C3CCCN(C(=O)CCc4ccccc4)C3)c2)c1` (configuration not stated), the inhibition was 1.76%.

Consider `COc1ccc(C2C(C#N)=C(N)Oc3n[nH]c(C)c32)cc1CN1CCN(c2ccc(F)cc2)CC1` (configuration not stated), for which the inhibition was 16.6%.

Turning to `O=C(NC1=CC(=O)c2ccccc2C1=O)c1ccccc1`, the inhibition was 92.9% (active).

As for `CC1CC(=O)Nc2ccccc2N1C(=O)COc1ccc2cc(Br)ccc2c1` (configuration not stated), the inhibition was 10.2%.

Consider `Cc1cccc(CS(=O)(=O)c2ncc(Cl)c(C(=O)Nc3ccc(F)cc3)n2)c1`, for which the inhibition is 86.1% (active).

Consider `Cc1ccc(CS(=O)(=O)c2ncc(Cl)c(C(=O)Nc3nnc(C)s3)n2)cc1`, for which the inhibition is 94.4% (active).

In the case of `Cc1ccc2c(c1)N(CC(=O)N1CCOCC1)C(=O)CO2`, the inhibition was 7.44%.

As to `C/C(N)=C(/C#N)C(=O)COC(=O)C1CCN(C(=O)c2ccc(Cl)cc2)CC1`, the inhibition is 8.64%.

As to `COc1ccccc1CNC(=O)COc1ccc(C)nc1[N+](=O)[O-]`, the inhibition was -1.54%.

For the compound `Cc1cc(Br)cn2c(Cc3ccccc3C(F)(F)F)c(C3CCCCC3)nc12`, the inhibition is 7.15%.

Turning to `O=C(Nc1ccccc1)c1nnsc1S(=O)(=O)c1ccc(Cl)cc1`, the inhibition is 55.9% (active).

On to `CCc1cccc(NC(=O)CCCN2C(=O)C(c3ccccc3)Oc3cccnc32)c1` (configuration not stated), for which the inhibition was 9.51%.

Turning to `Cc1cccc(C)c1NC(=O)CCS(=O)(=O)c1cccc2nsnc12`, the inhibition was 4.25%.

With `CC[C@@H](C)[C@H](NC(=O)CCc1c(C)c2cc3c4c(oc3c(C)c2oc1=O)CCCC4)C(=O)O`, the inhibition was 56.9% (active).

On to `S=C(NC1CCCCC1)NN1CCOCC1`, for which the inhibition is 12.3%.

In the case of `COc1ccc(NC(=O)CCCN2C(=O)C(c3ccccc3)Oc3cccnc32)cc1` (configuration not stated), the inhibition was 0.775%.

On to `N#C/C(=C(\O)CCl)c1nnc2n1CCCCC2`, for which the inhibition was -5.99%.

As for `COCC(C)n1c(SCC(=O)NC2CCCCC2C)nc2ccccc2c1=O` (configuration not stated), the inhibition is 15%.

Take `O=C(NCc1cccnc1)C12CC3CC(CC(C3)C1)C2`: the inhibition is 21.4%.

As for `COc1ccc(OC)c(-c2c(=O)n(OCc3ccccc3Br)c3ccccc3[n+]2[O-])c1`, the inhibition was 23.8%.

`C=CCOc1ccccc1CNn1c(C)n[nH]c1=S`: the inhibition was 21.3%.

For `CCOC(=O)N1CCC(=NNC(N)=O)CC1`, the inhibition is 9.05%.

For `CCC(=O)N(Cc1cc2ccccc2[nH]c1=O)c1ccc(OC)cc1`, the inhibition is 20.9%.

In the case of `Cn1c(=O)c2ccccc2n(CC(=O)Nc2ccc3c(c2)OCCO3)c1=O`, the inhibition is 0.929%.

As for `O=C(O)c1ccccc1OCc1ccccc1Cl`, the inhibition is 10%.

With `CC(C)n1cnc2c(Nc3cccc(Cl)c3)nc(N(CCO)CCCO)nc21`, the inhibition was 51.3% (active).

Turning to `CCOc1ccccc1NC(=O)C1CCCN(S(=O)(=O)c2ccccc2)C1` (configuration not stated), the inhibition is 6.68%.

For `O=C(CCl)Nc1cccc(CP(=O)(c2ccccc2)c2ccccc2)c1`, the inhibition is 44.2% (active).

As to `Cc1ccc(-c2noc(CNC(=O)c3ccoc3C)n2)cc1`, the inhibition was 89% (active).

As for `COc1ccc(CCNS(=O)(=O)c2ccc(F)cc2)cc1OC`, the inhibition is 9.4%.

For `CCN(CC)S(=O)(=O)c1cccc(-c2n[nH]c(=S)n2/N=C/c2ccc(C(=O)OC)cc2)c1`, the inhibition was 20.2%.

As to `OCCNCCCCOc1ccccc1F`, the inhibition was -0.6%.

For the compound `O=C(COC(=O)Cc1ccccc1F)NCCc1ccccc1`, the inhibition is -1.26%.

As for `CCCc1[nH]nc2c1C(C1CC=CCC1)C(C#N)=C(N)O2` (configuration not stated), the inhibition is 52.3% (active).

On to `CCCCSc1[nH]c(=O)c(C(=O)OCC)cc1C#N`, for which the inhibition was 5.92%.

In the case of `OCCN1CCN(CCO)C1=S`, the inhibition is 9.5%.

Consider `O=S(=O)(N/N=C\c1cccn1-c1ccccc1)c1ccc2ccccc2c1`, for which the inhibition was 9.64%.

Regarding `COc1ccccc1/C=C/C(=O)NC1CC2CCC1C2` (configuration not stated), the inhibition is -129%.

For the compound `C[C@H](O)[C@@H]1C(=O)N2CCc3ccc(N4CCOCC4)cc3[C@@H]2C[C@@H]1N(C)C(=O)C(C)(C)C`, the inhibition was -9.89%.

For `COc1ccc(CCNC(=O)C(=O)NCC2OCCN2S(=O)(=O)c2ccc(F)cc2)cc1OC` (configuration not stated), the inhibition is -5.35%.

With `C[C@]12c3[nH]c4ccc(Cl)cc4c3CCN1C(=O)[C@@H](CC(=O)NCCCn1ccnc1)C[C@@H]2C(=O)N1CCOCC1`, the inhibition was 6.91%.

Regarding `COc1ccc(CC(N)c2csc(NC(=O)Nc3ccc(C(C)C)cc3)n2)cc1` (configuration not stated), the inhibition was 91.1% (active).

In the case of `CCc1cc(=O)oc2c(C)c(OCC(=O)N3CC[C@@]4(O)CCCC[C@H]4C3)ccc12`, the inhibition is -4.19%.

As to `Cc1n[nH]c(C)c1S(=O)(=O)N1CCCC(C(=O)Nc2ccc(Br)cc2)C1` (configuration not stated), the inhibition was 10.9%.

Turning to `C/C(=C\c1ccccc1)C1NC(=O)c2c(sc3c2CCCC3)N1` (configuration not stated), the inhibition is -140%.

Take `CC(=O)c1cccc(-c2ccc(CN3C(CC(C)C)C(=O)N(Cc4cn(CC5CCCCC5)nn4)CCS3(=O)=O)cc2)c1` (configuration not stated): the inhibition is 4.21%.

On to `O=C1/C(=C\c2ccc([N+](=O)[O-])cc2)CS(=O)(=O)C/C1=C/c1ccc([N+](=O)[O-])cc1`, for which the inhibition was 92.6% (active).

On to `Cc1ccc(OCC(=O)c2cc(C)n(Cc3ccco3)c2C)c([N+](=O)[O-])n1`, for which the inhibition is 48.1% (active).

For `O=C(CNC(=O)c1cc(S(=O)(=O)N2CCOCC2)ccc1N1CCCC1)Nc1ccc(F)c(F)c1`, the inhibition is 3.34%.

In the case of `COc1cc(C=NC2CCCCC2)ccc1O`, the inhibition is 2.1%.

Turning to `COc1ccc(C(=O)NCC(c2ccco2)N2CCc3ccccc32)cc1OC` (configuration not stated), the inhibition was 23%.

In the case of `O=C1NC(Nc2nc3ccccc3s2)(C(F)(F)F)C(=O)N1C1CCCCC1` (configuration not stated), the inhibition was -11.7%.

With `CCCC(=O)N1CCN(c2nnc(-c3ccc(C)cc3)c3ccccc23)CC1`, the inhibition was 12.6%.

Consider `Cc1ccc(NC(=S)NC(NC(=O)Cc2cccc3ccccc23)C(Cl)(Cl)Cl)cc1` (configuration not stated), for which the inhibition was 54.6% (active).

For `CCc1ccc(CNC(=O)C2CCN(c3nnc(C)c4c(C)n(-c5ccc(C)cc5)nc34)CC2)cc1`, the inhibition is 54.1% (active).

As to `CCc1ccc(Oc2nc([N+](=O)[O-])nn2C)cc1`, the inhibition is -0.728%.

For `CC(=O)OCc1cc(=O)n(C)c(=O)n1C`, the inhibition was -10.8%.

`O=C(CC12CC3CC(CC(C3)C1)C2)Nc1ccc2c(c1)COC2=O`: the inhibition was -0.0166%.

In the case of `CC(C)(C)OC(=O)N/N=C/c1ccc(C(=O)O)cc1`, the inhibition was 4.48%.

With `CSc1nc(-c2ccccc2)nc(C(Cl)Cl)n1`, the inhibition is 77.8% (active).

`Cc1cccc(C(=O)OC(C)C(=O)NC2CCCc3ccccc32)c1O` (configuration not stated): the inhibition was 3.74%.

For the compound `O=C(COc1cccc(F)c1)Oc1ccc(C(=O)c2ccccc2)cc1`, the inhibition is -3.52%.

For `COc1cc(SC)ccc1C(=O)Nc1nc(C)cs1`, the inhibition was 77.6% (active).

`NC(=O)c1cc(S(=O)(=O)N2CCCC2)ccc1OCc1ccc(F)cc1`: the inhibition was 24%.

Consider `CN(c1ccc(OCC(=O)NC2=NCCS2)cc1)S(=O)(=O)c1ccc(F)cc1`, for which the inhibition was 1.28%.

For `O=S(=O)([N-]c1nc2ccccc2nc1-[n+]1ccc(Cc2ccccc2)cc1)c1ccc(Br)s1`, the inhibition was 52.2% (active).

On to `CCC(=O)Nc1ccc(C(=O)CSc2nnc(CNc3ccc(Cl)cc3)o2)cc1OC`, for which the inhibition was 14.6%.

With `Cc1ccc(N(Cc2ccccc2O)C(=O)c2ccccc2F)cc1`, the inhibition was 16.1%.

With `Cc1ccc(C(=O)Nc2c(-c3ccccc3)[nH][nH]c2=O)cc1`, the inhibition is -3.55%.

Consider `CCOc1cc(/C=N/NC(=O)OC)ccc1OCCSc1ccc(Cl)cc1`, for which the inhibition was -1.68%.

Regarding `CCc1ccccc1N(CC(=O)NCCSCc1ccco1)S(C)(=O)=O`, the inhibition was 11.4%.

Regarding `CC(C)C[C@@H](N)c1nnc(SCC(=O)c2ccc(Cl)cc2)o1`, the inhibition was 56.9% (active).
